Screening data from PubChem.
Shown are actives, neighbours in structure and some others; about 2.1% of the full set was active somewhere.
APP transl inh: APP translation inhibition; hit rate 0.82% among 190,000; inhibition, % at 2 µM; SH-SY5Y APP 5'UTR-luciferase reporter, luminescence;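 active = inhibition above a set limit, derived from the sample mean plus 3 SD, cut at about 45% in these data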
BaF3 parental: counter-screen for JAK2V617F inhibitors: parental Ba/F3 viability inhibitors | CellTiter-Glo ATP luminescence | hit rate 1.1% among 220,000 | inhibition, % at 5.6 µM | AID 1486;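 active = inhibition above a per-campaign cutoff, the mean inhibition of all tested compounds plus 3 SD, cut at about 27% in these data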
IEC-6 tox-1: IEC-6 cytotoxicity, counter-screen for KLF5 inhibitors | luminescence viability | inhibition, % at 5 µM | hit rate 0.78% among 290,000; in the data active = inhibition above about 22%
Ba/F3 V617F tox: loss of viability in JAK2V617F-driven Ba/F3 cells; Ba/F3 EpoR-JAK2V617F viability, ATP luminescence; inhibition, % at 5.6 µM; hit rate 1.1% among 220,000;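 active = inhibition above the campaign mean plus 3 SD over all tested compounds, cut at about 24% in these data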;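 note: cytokine-independent growth of Ba/F3 cells driven by EpoR plus mutant JAK2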
aSyn UTR inh: MLPCN primary screen, SNCA 5' untranslated region; alpha-synuclein 5'UTR reporter, inhibitor activity; inhibition, % (tested at 7.5 µM); hit rate 0.82% among 300,000; AID 1813; in the data active = inhibition above about 60%;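 note: H4 neuroglioblastoma cells stably carrying SNCA 5'UTR luciferase fusion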
KLF5 inhibitor: kruppel-like factor 5 inhibition; DLD-1 KLF5 promoter-luciferase reporter, luminescence; inhibition, % at 5 µM; hit rate 0.23% among 290,000;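 active = inhibition above a per-plate limit of that plate's mean compound inhibition plus 3 SD, cut at about 60% in these data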;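 note: higher means less KLF5 promoter-driven luciferase light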
KLF5 inh confirm: confirmation of KLF5 inhibitors. shares compounds with KLF5 inhibitor. DLD-1 KLF5 promoter firefly luciferase reporter, luminescence. inhibition, % at 4 µM. hit rate 79% among 610;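 active = inhibition above a set limit taken from the earlier primary screen, cut at about 63% in these data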
IEC-6 tox-2: kills rat IEC-6 cells in KLF5 counter-screen; AID 1905; inhibition, % at 4 µM; hit rate 56% among 610; IEC-6 rat intestinal cells, viability luminescence; shares compounds with KLF5 inhibitor; in the data active = inhibition above about 23%;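 note: cells exposed to compounds for 48 hours before viability read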
A number is an active result.

Screening O=C(NCc1cccc(C(F)(F)F)c1)C1CC(c2ccc(C(F)(F)F)cc2)=NO1 (stereo unspecified) returned aSyn UTR inh inactive.
CCOc1ccc2nc(N/C(N)=N/C(=S)Nc3ccc(C)c(C)c3)nc(C)c2c1 was read as APP transl inh inactive, BaF3 parental inactive, IEC-6 tox-1 inactive, Ba/F3 V617F tox inactive, aSyn UTR inh inactive and KLF5 inhibitor inactive.
Screening COc1ccc(/C=N\NC(=O)c2c(C)nc3ccc(Br)cn23)cc1 returned APP transl inh 89, BaF3 parental 72, IEC-6 tox-1 47, Ba/F3 V617F tox 73, aSyn UTR inh inconclusive, KLF5 inhibitor 65, KLF5 inh confirm 75 and IEC-6 tox-2 53.
C=CCNC(=O)CN1CCC(NC(=O)c2ccco2)CC1 was read as APP transl inh inactive, BaF3 parental inactive, IEC-6 tox-1 inactive, Ba/F3 V617F tox inactive, aSyn UTR inh inactive and KLF5 inhibitor inactive.
Cc1cc(-c2ccccc2)n(-c2cc(N/N=C/c3ccccc3O)ncn2)n1 was read as APP transl inh 96, BaF3 parental 76, IEC-6 tox-1 inactive, Ba/F3 V617F tox 69, KLF5 inhibitor 70, KLF5 inh confirm 88 and IEC-6 tox-2 inactive.
For CC(C)CC(=O)N1CCN(Cc2ccc(Cl)cc2)CC1 the results were IEC-6 tox-1 inactive, aSyn UTR inh inactive and KLF5 inhibitor inactive.
Screening Cc1ccc(-n2c(=O)c(C#N)cc3c(=O)n4ccccc4nc32)cc1 returned APP transl inh inactive, BaF3 parental inactive, IEC-6 tox-1 inactive, Ba/F3 V617F tox inactive, aSyn UTR inh inactive and KLF5 inhibitor inactive.
`CNC1=C(N(C(C)=O)c2ccc(Br)cc2)C(=O)c2ccccc2C1=O` gave APP transl inh 55, BaF3 parental 102, IEC-6 tox-1 inactive, Ba/F3 V617F tox 100, aSyn UTR inh 111, KLF5 inhibitor 97, KLF5 inh confirm 94 and IEC-6 tox-2 inactive.
For Nc1c(C(=O)Nc2cccc(C(=O)O)c2)sc2nc3c(cc12)CCCC3 the results were IEC-6 tox-1 inactive, aSyn UTR inh 77, KLF5 inhibitor 84, KLF5 inh confirm 90 and IEC-6 tox-2 inactive.
`CC(=O)c1c(C)[nH]c(C(=O)NC2CCSc3ccccc32)c1C` (stereo unspecified) gave IEC-6 tox-1 inactive, aSyn UTR inh inactive and KLF5 inhibitor inactive.
COc1ccc(-n2ncc3c(N4CCCCC4)ncnc32)cc1 was read as APP transl inh inactive, BaF3 parental inactive, IEC-6 tox-1 inactive, Ba/F3 V617F tox inactive, aSyn UTR inh 101, KLF5 inhibitor 65, KLF5 inh confirm 88 and IEC-6 tox-2 inactive.
For NS(=O)(=O)c1ccc(Oc2ccc(S(N)(=O)=O)cc2)cc1 the results were APP transl inh inactive, BaF3 parental inactive, IEC-6 tox-1 inactive, Ba/F3 V617F tox inactive, aSyn UTR inh inactive and KLF5 inhibitor inactive.
Screening C=CCC(CC(O)COCCC)C(=O)NNC(=S)Nc1ccccc1 (stereo unspecified) returned BaF3 parental inactive, IEC-6 tox-1 inactive, Ba/F3 V617F tox inactive, aSyn UTR inh inactive and KLF5 inhibitor inactive.
CC(C)Oc1ccc(C(=O)Nc2nc3ccccc3[nH]2)cc1 was read as IEC-6 tox-1 inactive, aSyn UTR inh 81, KLF5 inhibitor 87, KLF5 inh confirm 78 and IEC-6 tox-2 inactive.
For O=C(Nc1cccc(-c2ccc(N3CCCCC3)nn2)c1)C(F)(F)F the results were IEC-6 tox-1 inactive, aSyn UTR inh 96.2, KLF5 inhibitor 75.6, KLF5 inh confirm inactive and IEC-6 tox-2 inactive.
For COc1cc(C(=O)N/N=C(\C)c2ccccn2)cc(OC)c1OC the results were IEC-6 tox-1 96, aSyn UTR inh 109, KLF5 inhibitor 84, KLF5 inh confirm inactive and IEC-6 tox-2 35.
For Cc1ccc(NC(=O)CCC(=O)NNC(=S)Nc2ccccc2)c(C)c1 the results were APP transl inh inactive, BaF3 parental inactive, IEC-6 tox-1 inactive, Ba/F3 V617F tox inactive, aSyn UTR inh inactive and KLF5 inhibitor inactive.
`C[C@H]1[C@@H](OC(=O)CCC(=O)O)O[C@@H]2OC3(C)CC[C@H]4[C@H](C)CC[C@@H]1[C@@]24OO3` gave aSyn UTR inh inactive.
